Results on eight compounds are retold here after PubChem BioAssay (NCATS).

The target of assay [1] is Lysosomal acid glucosylceramidase (Homo sapiens) (UniProt P04062). The assay is described as follows: Glucocerebrosidase-p2 (AID 348; in the data active = potency below about 10 µM; note: potency is the fitted concentration of half-maximal effect). Particulars: purified GBA, blue fluorogenic substrate, 40 min. In short, it runs like this: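 Normal human glucocerebrosidase (0.2 nM) with blue fluorogenic substrate (80 uM final) in citrate/phosphate pH 5.9 with 10mM sodium taurocholate, 0.01% tween-20; 40 min RT, NaOH/glycine stop; fluorescence Ex 365/Em 440; AC50 from a titration from 0.6 nM upwards.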

A short description of assay [2]: AP1 Signaling Pathway (AID 357).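 Note: ME-180 reporter cells stimulated with EGF at its EC50 level; % is set by controls: 0 for no effect and ±100 for the full control effect.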 To be noted: ME-180 AP-1-bla reporter, EGF-induced, beta-lactamase ratio, 5 h; at 7.69 µM (top of the series) unless noted. In short, it runs like this:
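A ratiometric CCF4 readout (405 nm excitation; 460 and 530 nm emission) quantified AP-1-driven beta-lactamase in ME-180 cells after 5 h with compound and EC50 EGF; AC50 values were derived for activators and inhibitors.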

The target of assay [3] is Cytochrome P450 1A2 (Homo sapiens) (UniProt P05177). The assay is described as follows: p450-cyp1a2 (AID 410; calls by dose curve; note: potency is the fitted concentration of half-maximal effect). To be noted: recombinant CYP1A2, luciferin-ME demethylation, luminescence; series mostly up to 11.4 µM. In short, it runs like this:
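20nM CYP1A2, 100uM Luciferin-ME (=Km), 100mM KPO4; cpd 10 min RT; +NADPH regen, 60 min RT; stop/detect 20 min; luminescence. Normalized to furafylline 57 uM = full inhibition.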

The target in assay [4] is Glucocorticoid receptor (Homo sapiens) (UniProt P04150). The experiment in a line: GR-GFP Redistribution (AID 450;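 active = compounds whose dose series gives a full or clear partial fitted curve of increased nuclear translocation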; note: potency is the fitted concentration of half-maximal effect). Particulars: U2OS GR-GFP nuclear translocation, laser cytometry, 2 h.
Assay [5] shares this target. The experiment in a line: GR-EFC Redistribution (AID 451; calls by dose curve; note: potency is the fitted concentration of half-maximal effect). Particulars: CHO-K1 GR-EFC translocation, beta-gal luminescence, 2 h. In short, it runs like this:
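CHO-K1 cells stably expressing nuclear-localized β-gal enzyme acceptor and GR fused C-terminally to the enzyme donor fragment; ligand-driven nuclear translocation restores β-gal by complementation. Compounds titrated up to 46 uM final, 2 h at 37 °C; luminescence read.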

Assay [6] concerns the target Mitogen-activated protein kinase 10 (Mus musculus) (UniProt Q61831). The experiment in a line: JNK3 AlphaScreen Assay (AID 530).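 Note: kinase came from lysate of stimulated human HepG2 cells; % is set by controls: 0 for no effect and ±100 for the full control effect.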 Particulars: JNK3 lysate, c-Jun phosphorylation; series mostly up to 11.4 µM. In short, it runs like this: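 Biotinylated GST-cJun(1-79) served as substrate for JNK3 in HepG2 lysates stimulated with IL-1beta and TNF-alpha. ATP was 10 uM final, pH 7.6. Ser73 phosphorylation was quantified by AlphaScreen (680 nm excitation).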
(In general: Alpha assays give light when donor and acceptor beads are brought close together.)

Assay [7] deals with 3',5'-cyclic-AMP phosphodiesterase 4B (Homo sapiens) (UniProt Q07343). The assay is described as follows: qHTS Assay for Inhibitors of PDE-IV (AID 607; active = well fitted activation curve with a large enough effect in the main read-out, with a control signal flat, not every such curve was filed as active; note: % of control where 0% means no effect). Particulars: HEK293 ACTOne CNG channel cells, membrane potential fluorescence; series mostly up to 22.9 µM. In short, it runs like this: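 HEK293 ACTOne cells with CNG channel (1000/well), endogenous PDE4; membrane potential dye, compounds up to 22.9 uM final. Fluorescence Ex 535/Em 590; RO 20-1724 (100 uM final) as reference.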
A general note: In qHTS, concentration-response curves come from the screen itself.

The target of assay [8] is Cytochrome P450 2C9 (Homo sapiens) (UniProt P11712). The experiment in a line: qHTS Assay for Inhibitors and Substrates of Cytochrome P450 2C9 (AID 883; active = well fitted curve in the direction sought with a large enough effect; an effect the other way counts as inactive or inconclusive; note: potency is the fitted concentration of half-maximal effect; nearly all actives have a fitted effect of over 60% in size). Particulars: recombinant CYP2C9, luciferin-H luminescence, 60 min; series mostly up to 11.4 µM. In short, it runs like this:
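A luminogenic readout tracked human CYP2C9 (10nM) converting deoxyluciferin (100uM, at KM) in 25mM KPO4 during 60 min at 37C with regenerated NADPH. Values normalized to 57uM sulphaphenazole as complete inhibition.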

The target in assay [9] is Cytochrome P450 3A4 (Homo sapiens) (UniProt P08684). The assay is described as follows: qHTS Assay for Activators of Cytochrome P450 3A4 (AID 885; active = well fitted curve in the direction sought with a large enough effect; an effect the other way counts as inactive or inconclusive; note: nearly all actives have a fitted effect of over 65% in size). To be noted: recombinant CYP3A4, Luciferin-PPXE luminescence, 60 min; series mostly up to 11.4 µM. In short, it runs like this: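 Human CYP3A4 dealkylates Luciferin-PPXE to luciferin, which luciferase detection converts to light. Substrate was at its KM (25uM), buffer 200mM KPO4, reaction 60 min at RT.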

Assay [10] deals with Cytochrome P450 2C19 (Homo sapiens) (UniProt P33261). The assay is described as follows: qHTS Assay for Inhibitors and Substrates of Cytochrome P450 2C19 (AID 899; active = well fitted curve in the direction sought with a large enough effect; an effect the other way counts as inactive or inconclusive; note: nearly all actives have a fitted effect of over 60% in size; note: potency is the fitted concentration of half-maximal effect; for activity, negative = inhibition: % is set by controls: 0 for no effect and ±100 for the full control effect). Particulars: recombinant CYP2C19, luciferin-H EGE luminescence; series mostly up to 11.4 µM. In short, it runs like this:
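NADPH-dependent conversion of Luciferin-H EGE (10uM, at KM) by 5nM enzyme in 50mM KPO4, 60 min at 37C following 10 min compound preincubation. Stopped with luciferin detection buffer; luminescence read after 20 min.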

Assay [11] is described as follows: qHTS Assay for Identification of Small Molecule Agonists for Hypoxia Response Element Signaling Pathway (AID 914; active = well fitted activation curve with a large enough effect in the signal ratio, with a control signal flat, not every such curve was filed as active; the % refers to the signal ratio; note: % of control where 0% means no effect). Particulars: ME-180 HRE-bla reporter, beta-lactamase ratio, CoCl2, 17 h; activation: hits give high values. In short, it runs like this:
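HRE-bla ME-180 cells, overnight plating in Opti-MEM with 0.5% dialyzed FBS; cpd titration + EC50 CoCl2, 17 h, 37 degrees Celsius; CCF4 2.5 h RT; 460/530 nm ratio; AC50.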

Assay [12] can be described thus: Stat Signaling Pathway (AID 446).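 Note: ME-180 cervical cancer cells given 40 pM IL-6 alongside compound; SIE-controlled beta-lactamase reporter measured as 460/530 nm FRET emission ratio; % is set by controls: 0 for no effect and ±100 for the full control effect.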 To be noted: ME-180 (cervical carcinoma) SIE beta-lactamase reporter, IL-6 stimulated, 5 h; at 7.69 µM (top of the series) unless noted. In short, it runs like this: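 Normalization used AC90 stimulation (300 pM IL-6) and AC90 inhibition (125 nM pan-JAK inhibitor at 40 pM IL-6). The underlying signal is SIE-driven beta-lactamase in ME-180 cells after 5 h IL-6 exposure with compound.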

The target in assay [13] is Cytochrome P450 3A4 (Homo sapiens) (UniProt P08684). The assay is described as follows: qHTS Assay for Inhibitors and Substrates of Cytochrome P450 3A4 (AID 884; active = well fitted curve in the direction sought with a large enough effect; an effect the other way counts as inactive or inconclusive; note: potency is the fitted concentration of half-maximal effect; nearly all actives have a fitted effect of over 50% in size). Particulars: recombinant CYP3A4, Luciferin-PPXE luminescence; series mostly up to 57.1 µM. In short, it runs like this: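 Luminescent readout of luciferin produced by CYP3A4 (20 nM) dealkylation of Luciferin-PPXE, 25 uM (its KM). NADPH-driven reaction ran 60 min at RT after 10 min compound preincubation; data scaled to 57 uM ketoconazole as 100% inhibition.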

Each structure is given as a SMILES string. Unmarked numbers belong to inactive results. Inconclusive results are not listed. Active and inactive are the calls of the source. Unless noted, calls come from the whole dose curve; as a rule, active = well fitted curve in either direction with a large enough effect (not every such curve was filed as active); inconclusive = small, poorly fitted or top-dose-only effect, or another doubt; inactive = flat fitted curve, though single readings scatter.

Chain of Cytochrome P450 1A2 (Homo sapiens) (P05177 whole entry, looked up): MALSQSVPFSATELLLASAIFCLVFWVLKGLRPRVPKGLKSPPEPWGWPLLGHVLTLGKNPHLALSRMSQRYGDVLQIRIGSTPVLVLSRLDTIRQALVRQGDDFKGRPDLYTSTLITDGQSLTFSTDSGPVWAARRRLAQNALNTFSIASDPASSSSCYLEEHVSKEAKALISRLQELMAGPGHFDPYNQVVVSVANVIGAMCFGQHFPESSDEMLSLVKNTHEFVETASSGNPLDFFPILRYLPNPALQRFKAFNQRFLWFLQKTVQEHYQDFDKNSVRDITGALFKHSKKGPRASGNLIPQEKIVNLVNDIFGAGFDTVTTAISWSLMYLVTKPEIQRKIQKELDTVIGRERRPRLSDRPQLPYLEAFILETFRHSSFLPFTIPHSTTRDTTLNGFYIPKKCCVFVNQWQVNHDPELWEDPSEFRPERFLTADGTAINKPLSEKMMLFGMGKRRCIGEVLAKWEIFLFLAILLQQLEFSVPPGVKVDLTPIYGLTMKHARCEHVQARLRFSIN
Chain of Cytochrome P450 2C19 (Homo sapiens) (P33261 whole entry, looked up): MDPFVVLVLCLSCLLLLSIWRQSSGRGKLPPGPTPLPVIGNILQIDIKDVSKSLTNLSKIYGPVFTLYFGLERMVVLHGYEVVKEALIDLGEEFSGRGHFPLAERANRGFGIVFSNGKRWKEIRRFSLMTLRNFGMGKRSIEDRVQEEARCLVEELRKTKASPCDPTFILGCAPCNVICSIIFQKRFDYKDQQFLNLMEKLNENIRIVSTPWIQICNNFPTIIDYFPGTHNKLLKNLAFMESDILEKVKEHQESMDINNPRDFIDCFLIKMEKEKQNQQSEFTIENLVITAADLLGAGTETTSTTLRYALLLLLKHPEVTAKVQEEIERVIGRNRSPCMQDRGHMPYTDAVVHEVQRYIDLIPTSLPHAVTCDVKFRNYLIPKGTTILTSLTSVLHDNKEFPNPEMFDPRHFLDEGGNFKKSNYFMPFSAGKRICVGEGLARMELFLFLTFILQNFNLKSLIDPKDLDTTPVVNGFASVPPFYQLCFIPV
Chain of Glucocorticoid receptor (Homo sapiens) (P04150 whole entry, looked up): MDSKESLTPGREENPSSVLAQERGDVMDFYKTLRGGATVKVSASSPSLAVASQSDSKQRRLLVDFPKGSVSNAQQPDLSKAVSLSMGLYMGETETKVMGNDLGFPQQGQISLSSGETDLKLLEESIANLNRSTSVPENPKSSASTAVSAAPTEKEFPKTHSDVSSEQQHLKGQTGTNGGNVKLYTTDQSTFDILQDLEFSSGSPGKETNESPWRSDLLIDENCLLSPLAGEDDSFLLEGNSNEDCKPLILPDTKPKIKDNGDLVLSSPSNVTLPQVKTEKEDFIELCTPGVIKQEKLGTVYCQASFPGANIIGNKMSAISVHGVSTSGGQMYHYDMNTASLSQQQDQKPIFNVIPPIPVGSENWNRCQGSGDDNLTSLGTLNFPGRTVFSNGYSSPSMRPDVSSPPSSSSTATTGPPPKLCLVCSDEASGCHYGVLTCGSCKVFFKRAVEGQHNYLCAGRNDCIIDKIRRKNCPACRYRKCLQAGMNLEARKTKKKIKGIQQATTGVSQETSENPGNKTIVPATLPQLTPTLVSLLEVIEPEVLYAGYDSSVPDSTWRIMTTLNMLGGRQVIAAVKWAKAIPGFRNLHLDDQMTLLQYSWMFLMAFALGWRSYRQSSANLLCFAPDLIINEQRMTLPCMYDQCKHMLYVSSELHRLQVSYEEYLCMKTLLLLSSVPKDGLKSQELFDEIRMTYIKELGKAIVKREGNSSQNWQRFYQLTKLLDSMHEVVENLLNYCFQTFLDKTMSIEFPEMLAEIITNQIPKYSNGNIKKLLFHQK
Chain of 3',5'-cyclic-AMP phosphodiesterase 4B (Homo sapiens) (Q07343 whole entry, looked up): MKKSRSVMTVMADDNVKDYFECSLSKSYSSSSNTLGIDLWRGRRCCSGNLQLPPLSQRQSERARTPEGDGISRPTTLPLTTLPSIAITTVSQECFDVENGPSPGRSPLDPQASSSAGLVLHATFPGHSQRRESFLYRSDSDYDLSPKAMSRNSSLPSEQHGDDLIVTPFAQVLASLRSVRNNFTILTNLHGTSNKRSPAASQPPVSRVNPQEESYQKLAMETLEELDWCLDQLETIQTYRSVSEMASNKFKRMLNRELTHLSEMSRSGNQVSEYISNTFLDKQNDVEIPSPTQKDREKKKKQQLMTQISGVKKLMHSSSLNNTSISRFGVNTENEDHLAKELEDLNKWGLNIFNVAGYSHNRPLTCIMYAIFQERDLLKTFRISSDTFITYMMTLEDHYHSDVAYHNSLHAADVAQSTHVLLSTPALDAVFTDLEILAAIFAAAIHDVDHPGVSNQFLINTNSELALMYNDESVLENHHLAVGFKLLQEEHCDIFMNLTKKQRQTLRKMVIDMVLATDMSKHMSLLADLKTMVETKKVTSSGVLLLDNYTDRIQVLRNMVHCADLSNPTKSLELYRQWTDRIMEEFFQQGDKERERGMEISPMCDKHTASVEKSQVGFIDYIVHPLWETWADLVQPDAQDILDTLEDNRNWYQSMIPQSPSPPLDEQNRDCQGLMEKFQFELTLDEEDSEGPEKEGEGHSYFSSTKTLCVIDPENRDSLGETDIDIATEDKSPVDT
Chain of Lysosomal acid glucosylceramidase (Homo sapiens) (P04062 whole entry, looked up): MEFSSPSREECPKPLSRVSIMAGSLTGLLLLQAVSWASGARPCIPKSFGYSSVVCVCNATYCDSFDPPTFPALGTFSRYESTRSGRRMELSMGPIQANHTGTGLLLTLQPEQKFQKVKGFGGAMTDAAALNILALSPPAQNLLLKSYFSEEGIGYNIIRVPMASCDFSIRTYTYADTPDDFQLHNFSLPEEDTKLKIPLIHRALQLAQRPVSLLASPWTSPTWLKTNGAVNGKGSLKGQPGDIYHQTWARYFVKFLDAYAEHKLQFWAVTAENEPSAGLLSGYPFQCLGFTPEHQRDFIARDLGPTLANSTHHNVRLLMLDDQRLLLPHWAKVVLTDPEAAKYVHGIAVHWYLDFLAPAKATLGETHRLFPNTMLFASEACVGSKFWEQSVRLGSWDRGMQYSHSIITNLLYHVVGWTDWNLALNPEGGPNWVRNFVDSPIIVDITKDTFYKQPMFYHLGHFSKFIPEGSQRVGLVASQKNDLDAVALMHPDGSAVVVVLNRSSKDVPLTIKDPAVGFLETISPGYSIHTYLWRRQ
Chain of Cytochrome P450 3A4 (Homo sapiens) (P08684 whole entry, looked up): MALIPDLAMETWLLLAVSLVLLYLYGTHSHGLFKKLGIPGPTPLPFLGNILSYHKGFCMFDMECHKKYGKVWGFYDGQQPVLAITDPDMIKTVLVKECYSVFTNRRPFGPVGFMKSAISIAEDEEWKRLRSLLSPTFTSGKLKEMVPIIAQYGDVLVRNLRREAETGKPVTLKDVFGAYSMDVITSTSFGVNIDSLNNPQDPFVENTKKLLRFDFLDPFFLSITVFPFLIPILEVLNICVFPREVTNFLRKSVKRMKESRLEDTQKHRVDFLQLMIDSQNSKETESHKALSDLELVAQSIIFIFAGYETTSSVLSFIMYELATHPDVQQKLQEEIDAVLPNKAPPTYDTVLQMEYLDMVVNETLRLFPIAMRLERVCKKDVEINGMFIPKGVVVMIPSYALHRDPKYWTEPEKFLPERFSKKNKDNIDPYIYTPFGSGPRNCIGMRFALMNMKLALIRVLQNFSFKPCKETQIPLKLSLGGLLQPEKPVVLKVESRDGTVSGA
Chain of Cytochrome P450 2C9 (Homo sapiens) (P11712 whole entry, looked up): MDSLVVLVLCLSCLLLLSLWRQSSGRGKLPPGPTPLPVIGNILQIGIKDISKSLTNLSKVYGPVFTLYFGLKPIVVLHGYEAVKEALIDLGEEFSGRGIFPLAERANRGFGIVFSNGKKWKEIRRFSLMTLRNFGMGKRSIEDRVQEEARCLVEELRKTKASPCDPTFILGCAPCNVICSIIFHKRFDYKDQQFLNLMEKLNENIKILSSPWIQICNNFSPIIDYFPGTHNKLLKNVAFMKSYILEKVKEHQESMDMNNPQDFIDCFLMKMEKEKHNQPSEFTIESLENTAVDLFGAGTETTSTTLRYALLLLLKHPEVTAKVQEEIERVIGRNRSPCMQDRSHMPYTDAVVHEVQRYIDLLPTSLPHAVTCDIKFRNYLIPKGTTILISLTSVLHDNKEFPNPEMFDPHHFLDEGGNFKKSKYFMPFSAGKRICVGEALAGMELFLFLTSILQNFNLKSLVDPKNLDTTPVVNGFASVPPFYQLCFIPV

As for `COc1ccc2ccccc2c1/C=C\C(=O)c1ccccc1`, the Potency in assay [1] is over 11.4 µM; in [3] it was 3.16 µM (active); in [4], over 46 µM; in assay [5], over 9.22 µM; in assay [8], 1.26 µM (active); in assay [10], 0.316 µM (active). In addition, in assay [2], the activity change, negative = inhibition was -15.4%. For the same compound, the Potency result in assay [6], in [7] and in assay [9] was “inactive” in each case. Moreover, the activation in [11] was 22.5%.
Regarding `O=[N+]([O-])c1ccc(C2=Nn3c(nnc3-c3ccc(Cl)cc3)SC2)o1`, the Potency was over 11.4 µM in assay [1]; 0.158 µM (active) in assay [3]; over 46 µM in assay [4]; over 9.22 µM in assay [5]; 2.51 µM (active) in [10]. For the same compound, the activity change, negative = inhibition in assay [2] is 22.7%. In addition, the activity, negative = inhibition in assay [12] was -6.24%. In addition, the Potency result in assay [6] and in [7] was “inactive” throughout.
For the compound `CN(C)c1ccc(-c2nc(Nc3ccncc3)c3ccccc3n2)cc1`, the Potency in [1] is 3.67 µM (active); in assay [3], 0.501 µM (active); in assay [4] it was over 46 µM; in [5], over 46 µM; in [13] it was 7.94 µM (active). Further, in [2], the activity change, negative = inhibition was -10.7%. Moreover, in assay [12], the activity, negative = inhibition was -28.2%. The Potency entry in [7] and in assay [9] was “inactive” each time.
On to `CC(=O)O[C@H]1CC[C@@]2(C)C(=CC[C@@H]3[C@H]4CC[C@@H]([C@H](C)C(=O)O)[C@]4(C)CC[C@H]32)C1`, for which the Potency is over 11.4 µM in assay [1], 3.16 µM (active) in assay [3], over 46 µM in assay [4] and over 9.22 µM in [5]. In assay [2], the activity change, negative = inhibition was -2.09%. In addition, the activity, negative = inhibition in [12] is 9.87%. For the same compound, the Potency result in assay [6] and in assay [7] was “inactive” in each case. The activation in assay [11] was 1.23%.
With `C[C@@]12CC[C@H]3[C@H](CC=C4C[C@@H](O)CC[C@@]43C)[C@@H]1CC[C@@H]2N(CCO)CCO`, the values for the Potency in assay [1], in assay [4] and in assay [5] were over 11.4 µM, over 46 µM and over 9.22 µM, respectively. The activity change, negative = inhibition in assay [2] is -4.05%. The Potency result in assay [3], in assay [6] and in assay [7] was “inactive” in each case. For the same compound, the activity, negative = inhibition in [12] is 18.7%. In addition, in [11], the activation is 9.1%.
As for `NS(=O)(=O)c1ccc(N=C2C(=O)Nc3ccccc32)cc1`, the Potency in assay [1] was over 11.4 µM; in assay [4], over 46 µM; in assay [5], over 9.22 µM. In addition, the activity change, negative = inhibition was -4.71% in [2] and -12.7% [at 2.29 µM] in [3]. Besides, the activity, negative = inhibition in assay [12] is 4.23%. Also, the Potency result in assay [6] and in [7] was “inactive” in each case. Also, the activation in assay [11] was -6.17%.
In the case of `N#Cc1ccc(CN2CC3(CCN(C(=O)c4cc(C(F)(F)F)cc(C(F)(F)F)c4)CC3)C2)cc1`, the Potency in assay [1] was over 11.4 µM; in assay [5], over 46 µM. In assay [2], the activity change, negative = inhibition was -21.3%. The Potency entry in [3], in assay [6] and in assay [7] was “inactive” each time. In assay [12], the activity, negative = inhibition was 7.48%.
With `C[C@H](CN(C)C)C(O)(c1ccccc1)c1ccccc1`, the Potency is over 11.4 µM in [1], over 46 µM in assay [4] and over 9.22 µM in [5]. The activity change, negative = inhibition in assay [2] is -8.88%. For the same compound, the Potency result in [3], in assay [6], in assay [7] and in assay [10] was “inactive” each time. Also, the activity, negative = inhibition in assay [12] was 8.39%.
